Values joined by “and” are separate entries in the source; they are usually repeats but may differ in a detail not shown here. Identical values can stand only once. Screen size: about 5,500 compounds; about 2,000 (36%) were called active. Inconclusive results (about 18%) are left out. No stated cut-off is given here; in the data, active means normalized growth mostly below about 0.91 (no sharp cut-off); inconclusive means no clear call, values can overlap the other calls; inactive means mostly above about 0.92. The list shows a part of the results. Some structures have more than one record in an assay (separate samples or runs), and their calls can disagree.
Assay: chemical genetic growth profiling, strain panel (AID 1159580);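 further: tested at 20 µM; growth read once vehicle control cultures reached saturation at 30 °C; 1 = growth at the plate median or of vehicle wells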
Conditions: S. cerevisiae deletion strains, growth OD

C=CCCCCCCCCC(=O)O
normalized growth (locus YAL021C, strain ccr4, stronger effect = lower value): 0.996 (inactive) and 1 (inactive) | normalized growth (locus YAL026C, strain drs2, stronger effect = lower value): 0.984 (inactive) and 0.932 (inactive) | normalized growth (locus YAL030W, strain snc1, stronger effect = lower value): 0.973 (inactive) and 0.992 (inactive) | normalized growth (locus YBL061C, strain skt5, stronger effect = lower value): 0.968 (inactive) and 1 (inactive) | normalized growth (locus YBR009C, strain hhf1, stronger effect = lower value): 0.977 (inactive) and 0.983 (inactive) | normalized growth (locus YBR023C, strain chs3, stronger effect = lower value): 0.977 (inactive) and 0.985 (inactive) | normalized growth (locus YBR171W, strain sec66, stronger effect = lower value): 0.983 (inactive) and 0.976 (inactive) | normalized growth (locus YBR231C, strain swc5, stronger effect = lower value): 0.989 (inactive) and 1.01 (inactive) | normalized growth (locus YBR279W, strain paf1, stronger effect = lower value): 0.975 (inactive) and 0.985 (inactive) | normalized growth (locus YCL011C, strain gbp2, stronger effect = lower value): 0.978 (inactive) and 0.989 (inactive) | normalized growth (locus YCL016C, strain dcc1, stronger effect = lower value): 0.988 (inactive) and 0.992 (inactive) | normalized growth (locus YCL061C, strain MRC1, stronger effect = lower value): 0.99 (inactive) and 0.991 (inactive) | normalized growth (locus YCL069W, strain vba3, stronger effect = lower value): 0.989 (inactive) and 0.991 (inactive) | normalized growth (locus YCR088W, strain abp1, stronger effect = lower value): 0.978 (inactive) and 1 (inactive) | normalized growth (locus YDL005C, strain med2, stronger effect = lower value): 0.962 (inactive) and 1 (inactive) | normalized growth (locus YDL040C, strain nat1, stronger effect = lower value): 0.974 (inactive) and 0.994 (inactive) | normalized growth (locus YDR001C, strain nth1, stronger effect = lower value): 0.978 (inactive) and 1 (inactive) | normalized growth (locus YDR069C, strain doa4, stronger effect = lower value): 0.984 (inactive) and 0.997 (inactive) | normalized growth (locus YDR137W, strain rgp1, stronger effect = lower value): 0.988 (inactive) and 0.986 (inactive) | normalized growth (locus YDR159W, strain sac3, stronger effect = lower value): 1 (inactive) and 1.06 (inactive) | normalized growth (locus YDR195W, strain ref2): 1 (inactive) and 1.09 (inactive) | normalized growth (locus YDR297W, strain sur2, stronger effect = lower value): 0.978 (inactive) and 0.998 (inactive) | normalized growth (locus YDR334W, strain swr1, stronger effect = lower value): 0.988 (inactive) and 0.976 (inactive) | normalized growth (locus YDR335W, strain msn5, stronger effect = lower value): 0.981 (inactive) and 0.965 (inactive) | normalized growth (locus YDR392W, strain spt3, stronger effect = lower value): 0.898 (inactive) and 0.647 (active) | normalized growth (locus YEL003W, strain gim4, stronger effect = lower value): 0.984 (inactive) and 0.981 (inactive) | normalized growth (locus YEL037C, strain rad23, stronger effect = lower value): 0.969 (inactive) and 0.972 (inactive) | normalized growth (locus YEL061C, strain CIN8 (second series), stronger effect = lower value): 0.982 (inactive) and 0.992 (inactive) | normalized growth (locus YER015W, strain faa2, stronger effect = lower value): 0.985 (inactive) and 0.992 (inactive) | normalized growth (locus YER016W, strain bim1, stronger effect = lower value): 0.978 (inactive) and 0.985 (inactive) | normalized growth (locus YER111C, strain swi4, stronger effect = lower value): 0.981 (inactive) and 1 (inactive) | normalized growth (locus YER155C, strain BEM2 (second series), stronger effect = lower value): 0.977 (inactive) and 0.947 (inactive) | normalized growth (locus YFR010W, strain ubp6, stronger effect = lower value): 1.02 (inactive) and 0.951 (inactive) | normalized growth (locus YGL167C, strain pmr1, stronger effect = lower value): 0.961 (inactive) and 0.995 (inactive) | normalized growth (locus YGL173C, strain kem1, stronger effect = lower value): 0.984 (inactive) and 0.975 (inactive) | normalized growth (locus YGL227W, strain vid30, stronger effect = lower value): 0.97 (inactive) and 1 (inactive) | normalized growth (locus YGL240W, strain doc1, stronger effect = lower value): 0.976 (inactive) and 0.911 (inactive) | normalized growth (locus YGL253W, strain hxk2, stronger effect = lower value): 0.983 (inactive) and 0.978 (inactive) | normalized growth (locus YHR013C, strain ard1, stronger effect = lower value): 1.21 [resistant] (active) and 0.965 (inactive) | normalized growth (locus YHR027C, strain rpn1, stronger effect = lower value): 0.981 (inactive) and 0.971 (inactive) | normalized growth (locus YHR030C, strain SLT2, stronger effect = lower value): 0.948 (inactive) and 0.105 (active) | normalized growth (locus YHR079C, strain IRE1, stronger effect = lower value): 0.979 (inactive) and 0.111 (active) | normalized growth (locus YHR142W, strain chs7, stronger effect = lower value): 1.01 (inactive) and 0.926 (inactive) | normalized growth (locus YJL092W, strain hpr5, stronger effect = lower value): 0.979 (inactive) and 0.99 (inactive) | normalized growth (locus YJL095W, strain BCK1 (second series), stronger effect = lower value): 0.98 (inactive) and 0.996 (inactive) | normalized growth (locus YJL095W, strain BCK1, stronger effect = lower value): 0.974 (inactive) and 0.136 (active) | normalized growth (locus YJL115W, strain asf1, stronger effect = lower value): 0.974 (inactive) and 0.969 (inactive) | normalized growth (locus YJL129C, strain trk1, stronger effect = lower value): 0.984 (inactive) and 0.778 (active) | normalized growth (locus YJL154C, strain vps35, stronger effect = lower value): 0.978 (inactive) and 0.995 (inactive) | normalized growth (locus YJL164C, strain tpk1, stronger effect = lower value): 0.973 (inactive) and 0.929 (inactive) | normalized growth (locus YJL166W, strain qcr8, stronger effect = lower value): 0.993 (inactive) and 0.959 (inactive) | normalized growth (locus YJL187C, strain SWE1, stronger effect = lower value): 0.979 (inactive) and 0.99 (inactive) | normalized growth (locus YJR066W, strain TOR1, stronger effect = lower value): 0.928 (inactive) and 0.0525 (active) | normalized growth (locus YKL160W, strain elf1, stronger effect = lower value): 0.997 (inactive) and 0.97 (inactive) | normalized growth (locus YKR026C, strain gcn3, stronger effect = lower value): 0.951 (inactive) and 0.98 (inactive) | normalized growth (locus YKR091W, strain srl3, stronger effect = lower value): 0.986 (inactive) and 0.997 (inactive) | normalized growth (locus YLL001W, strain dnm1, stronger effect = lower value): 0.978 (inactive) and 0.993 (inactive) | normalized growth (locus YLL026W, stronger effect = lower value): 0.975 (inactive) and 0.996 (inactive) | normalized growth (locus YLL041C, strain sdh2, stronger effect = lower value): 0.992 (inactive) and 0.988 (inactive) | normalized growth (locus YLR027C, strain aat2, stronger effect = lower value): 0.987 (inactive) and 0.983 (inactive) | normalized growth (locus YLR113W, strain HOG1, stronger effect = lower value): 1.1 (inactive) and 0.156 (active) | normalized growth (locus YLR221C, strain rsa3, stronger effect = lower value): 0.984 (inactive) and 0.937 (inactive) | normalized growth (locus YLR258W, strain gsy2, stronger effect = lower value): 0.981 (inactive) and 1.01 (inactive) | normalized growth (locus YLR262C, strain YPT6 (second series), stronger effect = lower value): 0.978 (inactive) and 0.977 (inactive) | normalized growth (locus YLR320W, strain mms22, stronger effect = lower value): 0.998 (inactive) and 0.925 (inactive) | normalized growth (locus YLR342W, strain FKS1, stronger effect = lower value): 0.98 (inactive) and 0.989 (inactive) | normalized growth (locus YLR357W, strain rsc2, stronger effect = lower value): 0.948 (inactive) and 0.927 (inactive) | normalized growth (locus YLR370C, strain arc18, stronger effect = lower value): 0.987 (inactive) and 1 (inactive) | normalized growth (locus YLR384C, strain iki3, stronger effect = lower value): 0.968 (inactive) and 0.985 (inactive) | normalized growth (locus YML120C, strain ndi1, stronger effect = lower value): 0.997 (inactive) and 0.931 (inactive) | normalized growth (locus YMR058W, strain fet3, stronger effect = lower value): 0.981 (inactive) and 0.952 (inactive) | normalized growth (locus YMR125W, strain sto1, stronger effect = lower value): 0.938 (inactive) and 0.956 (inactive) | normalized growth (locus YMR129W, stronger effect = lower value): 0.993 (inactive) and 0.997 (inactive) | normalized growth (locus YMR205C, strain PFK2, stronger effect = lower value): 0.966 (inactive) and 1.04 (inactive) | normalized growth (locus YMR231W, strain pep5, stronger effect = lower value): 0.97 (inactive) and 0.951 (inactive) | normalized growth (locus YNL071W, strain lat1, stronger effect = lower value): 0.982 (inactive) and 0.953 (inactive) | normalized growth (locus YNL183C, strain NPR1, stronger effect = lower value): 0.933 (inactive) and 0.0268 (active) | normalized growth (locus YNL209W, strain ssb2, stronger effect = lower value): 0.979 (inactive) and 0.984 (inactive) | normalized growth (locus YNL248C, strain rpa49, stronger effect = lower value): 1.01 (inactive) and 0.852 (active) | normalized growth (locus YNL322C, strain KRE1 (second series), stronger effect = lower value): 0.981 (inactive) and 0.991 (inactive) | normalized growth (locus YNR049C, strain mso1, stronger effect = lower value): 0.979 (inactive) and 0.992 (inactive) | normalized growth (locus YOR001W, strain rrp6, stronger effect = lower value): 0.987 (inactive) and 0.93 (inactive) | normalized growth (locus YOR070C, strain gyp1, stronger effect = lower value): 0.974 (inactive) and 0.975 (inactive) | normalized growth (locus YOR080W, strain dia2, stronger effect = lower value): 0.965 (inactive) and 0.987 (inactive) | normalized growth (locus YOR083W, strain WHI5, stronger effect = lower value): 1.01 (inactive) and 0.909 (inactive) | normalized growth (locus YOR106W, strain vam3, stronger effect = lower value): 1.01 (inactive) and 0.925 (inactive) | normalized growth (locus YOR231W, strain MKK1, stronger effect = lower value): 0.953 (inactive) and 0.105 (active) | normalized growth (locus YOR265W, strain rbl2, stronger effect = lower value): 0.981 (inactive) and 0.986 (inactive) | normalized growth (locus YOR270C, strain vph1, stronger effect = lower value): 1.01 (inactive) and 0.771 (active) | normalized growth (locus YOR290C, strain snf2, stronger effect = lower value): 0.992 (inactive) and 0.916 (inactive) | normalized growth (locus YPL051W, strain arl3, stronger effect = lower value): 0.986 (inactive) and 0.967 (inactive) | normalized growth (locus YPL078C, strain atp4, stronger effect = lower value): 0.982 (inactive) and 0.88 (active) | normalized growth (locus YPL106C, strain sse1, stronger effect = lower value): 0.988 (inactive) and 1.04 (inactive) | normalized growth (locus YPL240C, strain hsp82, stronger effect = lower value): 0.986 (inactive) and 1 (inactive) | normalized growth (locus YPL256C, strain CLN2, stronger effect = lower value): 1.01 (inactive) and 0.114 (active)

From PubChem BioAssay AID1159580 (chemical genetic matrix, 2015)
